# Records with an inconclusive call do not appear. Values without a mark were called inactive. Activity calls are given as the source filed them. Calls come from the whole dose curve; as a rule, active = well fitted inhibition curve with a large enough effect; inconclusive = small, poorly fitted or top-dose-only effect; inactive = flat fitted curve, though single readings scatter.
# Tested on: PC26
# Assay: qHTS profiling for inhibitors of Plasmodium falciparum proliferation (AID 504749); note: nearly all actives have a fitted effect of over 60% in size;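 for activity, negative = inhibition: 0% = DMSO vehicle and full inhibition = artemisinin control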
# Conditions: P. falciparum in erythrocytes, SYBR Green DNA, 72 h; series mostly up to 28.7 µM; activity, negative = inhibition: at the top concentration
# In short: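 Infected RBCs, 0.3% parasitemia/2.5% Hct final; cpd 72 h, 37 C, 5% CO2; lysis buffer with saponin/triton/SYBR Green I, o/n RT dark; FI 485/535; norm. to artemisinin (0.29 uM) and DMSO.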
# Potency is the fitted concentration of half-maximal effect.
SMILES,"activity, negative = inhibition",Potency
CCCCCCCCCCCCCCCC(=O)OC[C@H](O)[C@H]1OC[C@@H](O)[C@@H]1O,3.04%,–
CCCCC(=O)OCC(=O)[C@]1(O)Cc2c(O)c3c(c(O)c2[C@H](OC2CC(NC(=O)C(F)(F)F)C(O)C(C)O2)C1)C(=O)c1c(OC)cccc1C3=O (stereo not given in full),–,1510 nM (active)
CCN(CC)CC(=O)Nc1c(C)cc(C)cc1C,-8.31%,–
CC(=O)N[C@H]1[C@H](O[C@@H]2c3ccc(c(Cl)c3)Oc3cc4cc(c3O[C@@H]3O[C@H](CO)[C@@H](O)[C@H](O)C3C)Oc3ccc(cc3Cl)C[C@H]3NC(=O)[C@@H](N)c5ccc(O)c(c5)Oc5cc(O)cc(c5)[C@H](NC3=O)C(=O)N[C@H]4C(=O)N[C@H]3C(=O)N[C@@H]2C(=O)N[C@@H](C(=O)O)c2cc(O)cc(O[C@H]4O[C@H](CO)[C@@H](O)C(O)[C@@H]4O)c2-c2cc3ccc2O)O[C@H](CO)[C@@H](O)[C@@H]1O (stereo not given in full),2.06% [at 12.8 µM],–
NC(=O)c1ncn(C2OC(CO)C(O)C2O)c1N (stereo not given),-1.1%,–
C[C@H]1[C@@H](OC(=O)CCC(=O)O)OC2OC3(C)CC[C@H]4[C@H](C)CC[C@@H]1[C@@]24OO3 (stereo not given in full),–,3.4 nM (active)
CC1(Cn2ccnn2)[C@H](C(=O)O)N2C(=O)C[C@H]2S1(=O)=O (stereo not given in full),-10.6%,–
OCCN1CC(O)C(O)C(O)C1CO (stereo not given),2.37%,–
COc1cc2c(cc1O)CCN[C@@]21CS[C@H]2c3c(OC(C)=O)c(C)c4c(c3C(COC1=O)N1C2C2c3c(cc(C)c(OC)c3O)CC([C@@H]1O)N2C)OCO4 (stereo not given in full),–,1.3 nM (active)
CC(CCC(=O)O)C1CCC2C3C(=O)C[C@@H]4CC(=O)CC[C@@]4(C)C3CC(=O)[C@]12C (stereo not given in full),-12.5%,–
